C diff HTS – C. difficile growth inhibitors, primary screen, HTS. Clostridium difficile clinical isolate growth, OD600, 24 h; active compounds read low. growth activity, negative = inhibition, % at 16 µg/mL (by protocol). actives 0.25% (n = 86,000). AID 1259249, 2017;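 active means mean growth activity at or below -80% and every replicate also at or below -80%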;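 further: 0% = DMSO wells and -100% = levofloxacin 16 µg/mL wells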
T cruzi growth – T. cruzi intracellular proliferation inhibitors, primary screen, cell-based, beta-gal Tulahuen parasites, NIH3T3 host, luminescence; T. cruzi beta-gal in NIH3T3, GalScreen luminescence, 90 h; AID 624255, 2012; actives 5.9% (n = 77,000); inhibition, % at 8.34 µM;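 active means mean inhibition above about 93%, with at least 55% of replicates each passing it, limit read from the data, passing the limit was not always enough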
Pf Dd2 inh – P. falciparum Dd2 growth inhibitors, primary screen, SYBR Green fluorescence, single dose replicates | activity change, % at 10 µM | 72 h; active compounds read low | actives 2.3% (n = 94,000); in the data active means activity change below about -80%
* hit, by the source's call; . = no result given. An excerpt weighted towards active compounds, which were near 6.8% of everything screened.

SMILES	C diff HTS	T cruzi growth	Pf Dd2 inh
N#Cc1ccc(-c2ccc3c(c2)[C@@H]2[C@@H](CCN2C(=O)C2CCCC2)[C@@H](CO)N3)cc1	-15.0	.	-75.8
C[C@@H]1CN([C@H](C)CO)C(=O)c2cc(NS(C)(=O)=O)ccc2O[C@@H]1CN(C)Cc1ccc(C(=O)Nc2ccccc2N)cc1	-1.7	71.0	-33.0
C[C@H]1CN([C@@H](C)CO)S(=O)(=O)c2ccc(C#CCN(C)C)cc2O[C@H]1CN(C)Cc1ccc(F)cc1	-0.3	39.2	-67.3
CCC(=O)N1CC2(CCN(C(=O)Nc3ccccc3F)CC2)c2c([nH]c3cc(OC)ccc23)[C@H]1CO	3.6	.	-90.3*
C[C@@H]1CN([C@@H](C)CO)C(=O)c2cc(NC(=O)Nc3ccccc3)ccc2O[C@@H]1CN(C)C(=O)Nc1cccc2ccccc12	-1.2	14.9	-91.0*
C[C@H](CO)N1C[C@H](C)[C@H](CN(C)C(=O)CC2CC2)Oc2ncc(C#CCC3CCCC3)cc2C1=O	15.3	94.9	-8.0
C[C@@H]1CCCCO[C@H](CN(C)S(=O)(=O)c2cccs2)[C@@H](C)CN([C@@H](C)CO)C(=O)c2cc(NC(=O)Nc3ccc(C(F)(F)F)cc3)ccc2O1	-0.2	93.8	-86.9*
CNC[C@H]1Oc2ccc(NC(=O)c3ccncc3)cc2C(=O)N([C@H](C)CO)C[C@H]1C	1.7	17.6	3.2
COc1ccc(S(=O)(=O)N(C)C[C@H]2OCCCC[C@@H](C)Oc3ccc(NC(=O)NC4CCCCC4)cc3C(=O)N([C@@H](C)CO)C[C@H]2C)cc1	2.5	92.9	-61.4
OC[C@@H]1[C@H](c2ccc(-c3ccc(F)cc3)cc2)[C@@H](CNC2CCCC2)N1CCC(F)(F)F	44.5	.	-96.6*
Cc1ccc(-c2ccc([C@H]3[C@@H](CO)N4C(=O)CN(C(=O)Nc5cccc(F)c5)C[C@H]34)cc2)cc1	13.7	.	-83.6*
C[C@@H]1CN([C@H](C)CO)S(=O)(=O)c2ccc(C#CC3CC3)cc2O[C@H]1CN(C)C(=O)c1cnccn1	0.4	9.7	-30.3
CO[C@H]1CN(C)C(=O)c2cc(NC(=O)Nc3ccc(C(F)(F)F)cc3)ccc2OC[C@H](C)NC[C@H]1C	.	-15.8	-87.9*
Cc1ccccc1-c1ccc([C@H]2[C@H]3CN(C(=O)c4ccc(F)cc4)CC(=O)N3[C@H]2CO)cc1	-5.1	.	-37.6
C[C@H](CO)N1C[C@H](C)[C@@H](CN(C)C(=O)Nc2cccc3ccccc23)OCCCC[C@H](C)Oc2ccc(NC(=O)Nc3ccccc3)cc2C1=O	0.0	54.7	12.3
C[C@H](CO)N1C[C@H](C)[C@H](CN(C)S(=O)(=O)c2ccc(C#N)cc2)Oc2ncc(-c3cc4ccccc4o3)cc2C1=O	.	59.7	-17.8
COc1ccc2c3c([nH]c2c1)[C@H](CO)NCC31CCN(C(=O)Nc2ccc3c(c2)OCO3)CC1	1.8	.	-94.2*
C[C@@H]1CN([C@@H](C)CO)C(=O)c2cc(/C=C/c3ccccc3)cnc2O[C@H]1CN(C)C(=O)c1ccc(F)cc1	-4.9	.	-15.5
C[C@H]1CN([C@@H](C)CO)C(=O)Cc2cc(NC(=O)Nc3ccc(C(F)(F)F)cc3)ccc2O[C@H]1CN(C)CC1CCCCC1	41.9	23.5	-16.0
C[C@H](CO)N1C[C@H](C)[C@@H](CN(C)Cc2ccc(C(F)(F)F)cc2)Oc2c(NC(=O)CCCCCC(=O)Nc3ccccc3N)cccc2C1=O	-10.2	.	-88.9*
CCC(=O)Nc1ccc2c(c1)C(=O)N(C)C[C@@H](OC)[C@H](C)CN(Cc1nccs1)[C@@H](C)CO2	.	18.3	.
C[C@@H]1CN([C@@H](C)CO)C(=O)c2cc(-c3ccccc3)cnc2O[C@H]1CN(C)C(=O)c1ccccc1F	1.9	.	22.2
COCC(=O)Nc1ccc2c(c1)C(=O)N(C)C[C@@H](OC)[C@@H](C)CN(C(=O)NC(C)C)[C@@H](C)CO2	.	50.9	-9.1
COc1ccc(S(=O)(=O)N2CC[C@H]3[C@H](CO)Nc4ccc(-c5ccccc5F)cc4[C@H]32)cc1	-3.6	42.2	-16.1
COCCN(C[C@@H]1[C@H](c2ccccc2)[C@@H](CO)N1C(=O)C1CCC1)C(C)=O	9.4	19.4	5.3
SMILES	C diff HTS	T cruzi growth	Pf Dd2 inh
C[C@@H]1CN([C@H](C)CO)C(=O)c2cc(NC(=O)CCCCCC(=O)Nc3ccccc3N)ccc2O[C@@H]1CN(C)S(C)(=O)=O	-0.1	-13.0	9.6
C[C@@H]1CCCCO[C@H](CN(C)C(=O)Nc2ccc(C(F)(F)F)cc2)[C@H](C)CN([C@H](C)CO)C(=O)c2cc(NS(=O)(=O)c3ccccc3)ccc2O1	8.7	97.9	-86.3*
C[C@H]1CN([C@@H](C)CO)C(=O)c2cc(NC(=O)Nc3ccc4c(c3)OCO4)ccc2O[C@H]1CN(C)C(=O)Nc1ccc(F)cc1	9.5	26.1	-0.8
O=C(C[C@H]1CC[C@H]2[C@@H](COC[C@@H](O)CN2C(=O)c2ccncc2)O1)NCc1ccc(-c2ccccc2)cc1	1.3	-11.0	-9.2
C[C@H](CO)N1C[C@H](C)[C@@H](CN(C)Cc2ccc(C(F)(F)F)cc2)Oc2ccc(NC(=O)Cc3cn(C)c4ccccc34)cc2CC1=O	10.1	86.8	-20.7
COc1ccc(S(=O)(=O)N(C)C[C@H]2OCCCC[C@H](C)Oc3ccc(NC(=O)Nc4cccc5ccccc45)cc3C(=O)N([C@H](C)CO)C[C@H]2C)cc1	5.8	80.3	-86.1*
CO[C@@H]1CC[C@@H]2CCN(C)C(=O)[C@@H](C)[C@H](OC)CN(C)C(=O)c3cccc(C#N)c3OC[C@@H]1O2	.	4.9	27.1
C[C@@H]1CN([C@@H](C)CO)C(=O)c2cccc(NC(=O)Nc3ccc(C(F)(F)F)cc3)c2O[C@H]1CN(C)C(=O)Nc1cccc2ccccc12	12.1	88.2	-88.4*
C[C@@H]1CN([C@@H](C)CO)C(=O)c2cccc(NS(=O)(=O)c3ccccc3)c2O[C@H]1CN(C)C(=O)NC1CCCCC1	2.6	62.5	-11.8
Cc1noc(C)c1NC(=O)Nc1ccc2c(c1)C(=O)N([C@@H](C)CO)C[C@@H](C)[C@H](CN(C)C(=O)Nc1ccccc1)OCCCC[C@H](C)O2	-2.4	-51.4	0.7
C[C@H]1CN([C@@H](C)CO)C(=O)c2cccc(NS(=O)(=O)c3ccc(F)cc3)c2O[C@H]1CN(C)Cc1ccc(C(=O)Nc2ccccc2N)cc1	-0.4	.	-88.5*
Cc1ccc(S(=O)(=O)N(C)C[C@@H]2Oc3ccc(NC(=O)Nc4ccc(F)cc4)cc3C(=O)N([C@@H](C)CO)C[C@@H]2C)cc1	0.9	45.2	-21.4
C[C@H](CO)N1C[C@H](C)[C@@H](CN(C)CC2CC2)Oc2ccc(NS(=O)(=O)c3cccs3)cc2C1=O	2.4	23.8	4.8
O=C(c1ccccc1F)N1CC[C@@H]2[C@H](CO)Nc3ccc(C#Cc4ccccc4)cc3[C@@H]21	1.0	87.3	-16.0
CCCNC(=O)N1CC2(CN(C(=O)CC3CC3)C2)c2c(n(C)c3cc(OC)ccc23)[C@@H]1CO	-5.6	.	-19.6
OC[C@@H]1[C@@H](c2ccc(-c3cccc(F)c3)cc2)[C@@H]2CN(Cc3cncnc3)CCCCN12	0.5	30.2	16.2
COc1ccc2c3c(n(C)c2c1)[C@@H](CO)N(Cc1ccccc1F)CC31CCN(CC2CC2)CC1	4.0	.	-88.0*

Bioassay records (PubChem BioAssay)
